From PubChem BioAssay (Tox21)
Values joined by “and” are separate entries in the source; they are usually repeats but may differ in a detail not shown here. Identical values can stand only once. Inconclusive results are not listed. Some compounds were tested as several samples or in several runs, with calls that do not always agree. Active and inactive are the calls of the source. Unless noted, calls follow the shape of the dose curve; as a rule, active = well fitted curve in the direction sought with a large enough effect in the repeat runs; inconclusive = weak or mixed curves; inactive = no such curve, though single readings can be large; an effect the other way counts as inactive or inconclusive.

What was measured:
[1] = qHTS assay to identify small molecule agonists of the RXR signaling pathway - cell viability counter screen (AID 1159529); also: nearly all actives have a fitted effect of over 50% in size; also: potency is read from the fitted curve at half-maximal effect
Outline: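 In this parallel viability measure, GeneBLAzer RXR-alpha HEK 293T cells (2% charcoal-stripped FBS) were given a 5 hr preincubation, treated with compounds 16 hr at 37 C, and read by CellTiter-Glo luminescence.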

[2] = qHTS assay to identify small molecule antagonists of the retinoid acid receptor (RAR) signaling pathway - cell viability counter screen (AID 1159551); also: nearly all actives have a fitted effect of over 35% in size; also: potency is read from the fitted curve at half-maximal effect
Outline: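 ATP-based viability, C3RL4 cells, 6 h at 37 C with 1 uM final retinol co-added after compound; luminescence read 30 min post CellTiter-Glo, RT.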

[3] = qHTS assay to identify small molecule antagonists of the retinoic acid receptor (RAR) signaling pathway (AID 1159552; also: nearly all actives have a fitted effect of over 50% in size; also: potency is read from the fitted curve at half-maximal effect)
Outline: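 C3RL4 RARE-luc cells, overnight plating; retinol 1 uM final added right after compound; 6 hr 37 C; luciferase read at 30 min RT.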

[4] = qHTS assay to identify small molecule agonists of the retinoic acid receptor (RAR) signaling pathway (AID 1159553); also: potency is read from the fitted curve at half-maximal effect
Outline: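 Quantitative high-throughput format: the Tox21 10K library was tested on C3RL4 RARE-luciferase cells for 6 hr at 37 C and 5% CO2, with luminescence measured after a 30 min room-temperature reagent step.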

[5] = qHTS assay to identify small molecule antagonists of the estrogen related receptor (ERR) signaling pathway from Tox21 library - cell viability counter screen (AID 1224834); also: nearly all actives have a fitted effect of over 30% in size; also: potency is read from the fitted curve at half-maximal effect
Outline: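 Compounds in DMSO were pinned onto ERR cells that had been incubated for 6 h, and the plates were held at 37 C for 17.5 h. CellTiter-Fluor reagent was then added and fluorescence was measured after 30 min.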

[6] = qHTS assay to identify small molecule agonists of the constitutive androstane receptor (CAR) signaling pathway - cell viability counter screen (AID 1224836); also: series mostly up to about 92 µM; nearly all actives have a fitted effect of over 45% in size
Outline: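 Using CellTiter-Fluor, viability of HepG2 cells harbouring hCAR and CYP2B6-2.2kb was measured following 23 h incubation with a 15-concentration compound series plus PK11195 (0.75 uM final).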

[7] = qHTS assay to identify small molecule antagonists of the constitutive androstane receptor (CAR) signaling pathway - cell viability counter screen (AID 1224837); also: nearly all actives have a fitted effect of over 45% in size; also: potency is read from the fitted curve at half-maximal effect
Outline: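 Cells are seeded, rested 4 hr at 37 C/5% CO2, dosed with compound (15-point series) and 50 nM CITCO, incubated a further 23 hr, and then CellTiter-Fluor reagent is added before fluorescence is read. The line is HepG2 with stable hCAR and CYP2B6-2.2kb.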

[8] = target: Nuclear receptor subfamily 1 group I member 3 (Homo sapiens) (UniProt Q14994); experiment: qHTS assay to identify small molecule antagonists of the constitutive androstane receptor (CAR) signaling pathway (AID 1224838);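 also: HepG2 cells stably expressing hCAR with CYP2B6 luciferase reporter stimulated by CITCO; nearly all actives have a fitted effect of over 40% in size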; also: potency is read from the fitted curve at half-maximal effect
Chain of Nuclear receptor subfamily 1 group I member 3 (Homo sapiens) (Q14994 whole entry, looked up): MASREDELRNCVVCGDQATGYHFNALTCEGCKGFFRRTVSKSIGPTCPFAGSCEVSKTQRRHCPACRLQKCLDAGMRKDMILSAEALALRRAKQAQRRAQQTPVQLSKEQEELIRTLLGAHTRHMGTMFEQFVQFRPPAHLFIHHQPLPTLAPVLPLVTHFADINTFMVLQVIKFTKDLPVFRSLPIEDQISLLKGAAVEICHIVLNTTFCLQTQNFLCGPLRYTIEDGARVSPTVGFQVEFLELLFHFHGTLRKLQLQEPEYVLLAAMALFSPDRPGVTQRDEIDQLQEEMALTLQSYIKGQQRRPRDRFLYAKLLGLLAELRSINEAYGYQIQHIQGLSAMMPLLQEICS
Outline: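 Luminescence from a CYP2B6-2.2kb promoter reporter in hCAR-expressing HepG2 cells reflects CAR signaling. Cells received compounds at 15 concentrations and 50 nM CITCO (final), then incubated 24 h at 37 C/5% CO2.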

[9] = target: Nuclear receptor subfamily 1 group I member 3 (Homo sapiens) (UniProt Q14994); experiment: qHTS assay to identify small molecule agonists of the constitutive androstane receptor (CAR) signaling pathway (AID 1224839); also: nearly all actives have a fitted effect of over 15% in size; also: potency is read from the fitted curve at half-maximal effect
Outline: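 Double-stable HepG2 cells (hCAR, CYP2B6-2.2kb) seeded 4 h before compound addition. Exposure 24 h with 0.75 uM PK11195 final. Luciferase detected by ONE-Glo.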

[10] = qHTS assay to identify small molecule antagonists of the estrogen related receptor signaling pathway with the pleiotropic PPARgamma coactivator (PGC) from Tox21 10K library - cell viability counter screen (AID 1224840; active = well fitted cell-killing curve with a large enough effect in the repeat runs, not every such curve was filed as active; also: nearly all actives have a fitted effect of over 40% in size; also: potency is read from the fitted curve at half-maximal effect)
Outline: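 Cell viability is measured by CellTiter-Fluor fluorescence in PGC/ERR cells that receive compounds after a 6-hour attachment period and are then incubated 17.5 hours at 37 C.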

[11] = qHTS assay to identify small molecule antagonists of the estrogen related receptor signaling pathway with the pleiotropic PPARgamma coactivator (PGC) from Tox21 10K library (AID 1224841; call rule not given here; also: actives are mostly falling curves and most rising ones were filed inactive; nearly all actives have a fitted effect of over 50% in size; also: potency is read from the fitted curve at half-maximal effect)
Outline: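 Cells stably carrying the PGC/ERR reporter, seeded at 2,000 per well, received pin-transferred compounds 6 h post-plating. Exposure lasted 18 h at 37 C. Signal: One-Glo luminescence.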

[12] = target: Luciferin 4-monooxygenase (Photinus pyralis) (UniProt P08659); experiment: qHTS assay to identify small molecule inhibitors of firefly luciferase (AID 1224835); also: nearly all actives have a fitted effect of over 25% in size; also: potency is read from the fitted curve at half-maximal effect
Chain of Luciferin 4-monooxygenase (Photinus pyralis) (P08659 whole entry, looked up): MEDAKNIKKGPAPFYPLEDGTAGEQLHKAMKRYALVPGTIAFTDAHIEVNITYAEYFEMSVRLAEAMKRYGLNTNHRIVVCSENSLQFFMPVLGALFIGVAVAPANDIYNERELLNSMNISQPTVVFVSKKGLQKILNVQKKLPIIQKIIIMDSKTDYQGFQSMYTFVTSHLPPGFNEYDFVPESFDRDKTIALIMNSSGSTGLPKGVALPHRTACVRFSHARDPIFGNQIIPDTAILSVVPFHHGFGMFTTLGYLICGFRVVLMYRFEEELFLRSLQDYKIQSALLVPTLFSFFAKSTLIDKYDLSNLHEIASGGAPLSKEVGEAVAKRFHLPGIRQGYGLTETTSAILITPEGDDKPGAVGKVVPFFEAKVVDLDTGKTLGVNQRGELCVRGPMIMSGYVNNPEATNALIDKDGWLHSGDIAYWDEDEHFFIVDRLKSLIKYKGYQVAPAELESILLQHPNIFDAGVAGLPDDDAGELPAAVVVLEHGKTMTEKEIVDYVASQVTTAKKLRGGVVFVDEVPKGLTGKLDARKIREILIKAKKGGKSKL
Outline: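 Inhibition of purified Photinus luciferase is measured by luminescence. Substrate levels (D-luciferin, ATP) sit at their KM values. Each compound is tested in a concentration series.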

[13] = target: Thyrotropin receptor (Homo sapiens) (UniProt P16473); experiment: qHTS assay to identify small molecule agonists of the thyroid stimulating hormone receptor (TSHR) signaling pathway (AID 1224843; calls by dose curve; also: nearly all actives have a fitted effect of over 45% in size; also: potency is read from the fitted curve at half-maximal effect)
Chain of Thyrotropin receptor (Homo sapiens) (P16473 whole entry, looked up): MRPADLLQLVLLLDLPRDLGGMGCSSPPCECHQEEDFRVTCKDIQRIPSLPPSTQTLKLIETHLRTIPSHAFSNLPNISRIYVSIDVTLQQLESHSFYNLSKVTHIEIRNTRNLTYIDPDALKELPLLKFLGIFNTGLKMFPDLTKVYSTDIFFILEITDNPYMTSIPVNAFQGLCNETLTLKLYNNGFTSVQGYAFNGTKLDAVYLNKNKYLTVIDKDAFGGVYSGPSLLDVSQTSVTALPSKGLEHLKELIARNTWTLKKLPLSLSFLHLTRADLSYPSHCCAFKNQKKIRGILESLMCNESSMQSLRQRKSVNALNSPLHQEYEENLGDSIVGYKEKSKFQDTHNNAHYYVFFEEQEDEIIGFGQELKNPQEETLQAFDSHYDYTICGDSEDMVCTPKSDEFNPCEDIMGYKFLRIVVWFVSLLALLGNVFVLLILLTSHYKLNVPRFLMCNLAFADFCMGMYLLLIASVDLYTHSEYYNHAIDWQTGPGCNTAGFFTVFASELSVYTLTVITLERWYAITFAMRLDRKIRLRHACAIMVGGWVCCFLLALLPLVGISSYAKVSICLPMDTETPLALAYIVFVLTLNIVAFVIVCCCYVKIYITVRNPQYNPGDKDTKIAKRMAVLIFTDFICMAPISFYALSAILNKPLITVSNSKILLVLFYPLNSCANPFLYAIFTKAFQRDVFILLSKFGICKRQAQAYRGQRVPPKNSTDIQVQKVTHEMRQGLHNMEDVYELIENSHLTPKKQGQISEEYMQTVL
Outline: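 A cell-based cAMP HTRF format was run in TSHR-transfected HEK293 cells, 800 per well. Treatment: 30 min, room temperature. Detection: 1 h with labelled cAMP and anti-cAMP cryptate. Concentration-response over 15 points, three replicates.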

[14] = qHTS assay to identify small molecule antagonists of the estrogen related receptor (ERR) signaling pathway - cell viability counter screen (AID 1224818); also: potency is read from the fitted curve at half-maximal effect;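 also: viability measured after 17.5 h of compound exposure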
Outline: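 Quantitative high-throughput viability counter screen in ERR cells. Compounds (DMSO) incubated 17.5 h at 37 C; read-out was CellTiter-Fluor fluorescence.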

[15] = qHTS assay to identify small molecule antagonists of the estrogen related receptor signaling pathway with the pleiotropic PPARgamma coactivator (PGC) cell viability counter screen (AID 1224822; also: potency is read from the fitted curve at half-maximal effect)
Outline: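 Cytotoxicity in the PGC/ERR cell line is assessed with CellTiter-Fluor, read as fluorescence intensity 30 min after reagent addition, following 17.5 h compound treatment at 37 C.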

[16] = qHTS assay to identify small molecule agonists of the estrogen related receptor signaling pathway with the pleiotropic PPARgamma coactivator (PGC) from Tox21 10K library (AID 1224842); also: nearly all actives have a fitted effect of over 15% in size; also: potency is read from the fitted curve at half-maximal effect
Outline: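 Luminescence from One-Glo (30 min, room temperature) measured after PGC/ERR cells had 18 h at 37 C with pinned compound (23 nL in DMSO). Cells had been seeded at 2,000 per well and pre-incubated 6 h.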

Measured: Potency

O=C(/C=C/c1ccccc1)OCc1ccccc1
active: [4] 30.6 µM and 29.8 µM | [9] 29.8 µM
not listed: [12] | [13] | [14] | [15] | [16]
inactive: all other assays above

COc1cc([C@@H]2c3cc4c(cc3[C@H](O)[C@H]3COC(=O)[C@H]23)OCO4)cc(OC)c1OC
inactive: [1] | [2] | [4] | [12] | [6] | [13]
active: [8] 48.5 nM and 59.6 nM

Cc1cccc([N+](=O)[O-])c1C
inactive: [1] | [2] | [3] | [4] | [5] | [6] | [7] | [8] | [9]

CN(C)C(=N)N=C(N)N
inactive: [1] | [2] | [4] | [5] | [6] | [7] | [8] | [9] | [13]

CC(=O)O[C@]1(C(C)=O)CC[C@H]2[C@@H]3C=C(Cl)C4=CC(=O)[C@@H]5C[C@@H]5[C@]4(C)[C@H]3CC[C@@]21C
inactive: [1] | [2] | [14] | [15] | [12] | [6] | [7] | [13]

C=C(C)C(=O)OCCOC(=O)C(=C)C
not listed: [9] | [12] | [14] | [15]
inactive: all other assays above

CCC(C)OC(=O)c1ccc(O)cc1 (stereo not given)
active: [4] 61.1 µM
not listed: [6] | [9] | [12] | [14] | [15] | [16]
inactive: all other assays above

Cc1ccc2c(n1)Oc1ccc(C(C)C(=O)OCC(=O)N(C)C)cc1C2 (stereo not given)
active: [4] 10.6 µM and 8.41 µM | [9] 11.9 µM
not listed: [10] | [12] | [14] | [15]
inactive: all other assays above

CCCCOCCOCCO
inactive: [1] | [2] | [3] | [4] | [5] | [12] | [7] | [13]

COC(=O)C1=C(C)NC(C)=C(C(=O)OCCN(C)Cc2ccccc2)C1c1cccc([N+](=O)[O-])c1 (stereo not given)
active: [1] 24.4 µM | [14] 23.7 µM | [15] 23.7 µM | [5] 27.1 µM and 23.7 µM | [7] 43 µM and 23.7 µM | [10] 30.5 µM and 26.6 µM | [13] 30.5 µM
inactive: [2] | [8]

c1ccc2sc(SSN3CCOCC3)nc2c1
active: [2] 61 µM
inactive: [1] | [4] | [5] | [6] | [10] | [11] | [16] | [13]

O=[N+]([O-])c1ccc2c(c1)Cc1ccccc1-2
active: [9] 54.4 µM
not listed: [6] | [12] | [14] | [15] | [16]
inactive: all other assays above

CC(C)CC(C)(O)C#CC(C)(O)CC(C)C (stereo not given)
not listed: [12] | [14] | [15]
inactive: all other assays above

S=C(NC1CCCCC1)NC1CCCCC1
active: [4] 9.5 µM and 9.69 µM | [5] 13.7 µM | [8] 13.4 µM and 8.63 µM | [11] 23.9 µM and 21.7 µM
inactive: [1] | [2] | [3] | [12] | [7] | [16] | [13]

O=C1c2cccc(O)c2C(=O)c2c(O)cccc21
39 µM (active) and inactive: [11]
not listed: [5] | [10] | [12] | [14] | [15]
inactive: all other assays above

CC(C)Oc1ccc2c(=O)c(-c3ccccc3)coc2c1
active: [4] 0.335 µM | [9] 1.5 µM and 2.11 µM | [16] 2.66 µM and 2.98 µM
not listed: [12] | [14] | [15]
inactive: all other assays above

COc1ccc(C(=O)CC(=O)c2ccc(C(C)(C)C)cc2)cc1
58.7 µM (active) and inactive: [4]
not listed: [6] | [11] | [12] | [14] | [15] | [16]
inactive: all other assays above

CCCCC(CC)COP(=O)(OCC(CC)CCCC)OCC(CC)CCCC (stereo not given)
not listed: [3] | [4] | [11] | [14] | [15] | [16]
inactive: all other assays above

Nc1ncnc2nc[nH]c12
active: [16] 54.5 µM
not listed: [2] | [9] | [14] | [15]
inactive: all other assays above

O=C(/C=C/C=C/c1ccc2c(c1)OCO2)N1CCCCC1
active: [4] 3.86 µM and 1.93 µM | [12] 5.04 µM and 6.33 µM | [16] 17.3 µM and 9.69 µM
not listed: [1] | [5] | [9] | [14] | [15]
inactive: all other assays above

COc1cccc2c1C(=O)c1c(O)c3c(c(O)c1C2=O)C[C@@](O)(C(=O)CO)C[C@@H]3O[C@H]1C[C@H](N)[C@H](O)[C@H](C)O1
active: [3] 3.85 µM | [5] 2.17 µM and 6.68 µM | [7] 2.17 µM and 5.96 µM | [8] 137 nM and 1.06 µM | [16] 216 nM and 596 nM
inactive: [2] | [4] | [11] | [13]
